Screening data as filed in PubChem.
This is a sample that favours compounds with a hit; in the whole collection about 11% have one here.
Pf growth 48h – P. falciparum growth inhibition at 48 hours (one generation); P. falciparum luciferase growth in erythrocytes, 48 h; Potency, µM (doses to about 28.7 µM), for inactives: top-dose activity change, negative = inhibition, usual class: inhibitors; 310,000 compounds, 5.9% hits; further: on the % scale 0 is the no-effect control and ±100 the full control effect
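Here the parasites carry a stable luciferase gene and grow inside erythrocytes in Albumax-based RPMI medium with compound for one erythrocytic cycle. Activity is scored as loss of luminescent signal.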
HCV inhibitor – HCV inhibition | 340,000 compounds, 3.4% hits | Huh7.5.1 HCVcc-Cre infection, luciferase reporter, 44 h | Potency, µM (top dose mostly 41.8 µM), for the others: at the highest dose activity change, negative = inhibition, actives largely listed as inhibitors; further: on the % scale 0 is the no-effect control and ±100 the full control effect
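After 44 h co-culture of compound, cells and HCVcc-Cre (~0.5 moi), substrate is added for 15 min at room temperature and luciferase measured over 15 sec. Cells were seeded at 1,000/well and pre-cultured 4 h.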
Pf growth 96h – P. falciparum growth inhibition at 96 hour, primary screen for plastid delayed-death inhibitors | P. falciparum luciferase reporter growth, 96 h | Potency, µM (highest dose often 28.7 µM), for inactives: at the highest dose activity change, negative = inhibition, usual class: inhibitors | 320,000 compounds, 6.9% hits; further: on the % scale 0 is the no-effect control and ±100 the full control effect
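Readout is luminescence from an integrated firefly luciferase in P. falciparum. Red cells, 2% hematocrit and 0.05% parasitemia final, were cultured with compound through two parasite generations (96 hours) at 37 C, 5% CO2.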
VACV Venus inh – vaccinia inhibition (Venus reporter) | Vaccinia virus Venus reporter expression, fluorescence | Potency, µM (doses to about 36.5 µM), for inactives: at the highest dose activity change, negative = inhibition, most hits filed as inhibitors | 330,000 compounds, 0.46% hits; calls by dose curve; tested in A549 cells; further: on the % scale 0 is the no-effect control and ±100 the full control effect; nearly all actives have a fitted effect of over 30% in size
NS1 function inh – influenza NS1 inhibition; Potency, µM (series often up to 46.1 µM), for inactives: top-dose activity, positive = more growth; 270,000 compounds, 0.4% hits; AID 2326; calls by dose curve; further: actives are rising curves; nearly all actives have a fitted effect of over 50% in size
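Growth recovery, yeast-based: influenza A NS1 expressed in S. cerevisiae causes slow growth, and suppressors are detected by OD600. The parent strain without NS1 is used as positive control.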
Vaccinia mCherry – inhibitors of vaccinia virus infection (mCherry reporter signal); AID 720579; 310,000 compounds, 0.63% hits; Potency, µM (doses to about 36.5 µM), for inactives: at the highest dose activity change, negative = inhibition, actives largely listed as inhibitors; Vaccinia virus mCherry reporter infection, fluorescence; calls by dose curve; tested in A549 cells; further: on the % scale 0 is the no-effect control and ±100 the full control effect; nearly all actives have a fitted effect of over 35% in size
* = called active by the depositor; i = inactive; ? = inconclusive; · = not tested or not shown; ! = not active in a repeat; [ ] = dose if it differs, or a comment. Unless noted, the call rests on the fitted dose curve; in most records, active means well fitted inhibition curve with a large enough effect; inconclusive means small, poorly fitted or top-dose-only effect, or another doubt; inactive means no such curve, though single readings can be large or run the other way. Potency means the concentration at half of the fitted maximal effect.

SMILES	Pf growth 48h	HCV inhibitor	Pf growth 96h	VACV Venus inh	NS1 function inh	Vaccinia mCherry
CCN(Cc1ccccc1)S(=O)(=O)c1ccc(C(=O)N(CCCN(C)C)c2nc3cc4c(cc3s2)OCCO4)cc1	?	11µM*	?	?	·	-27%
O=C(O)Cn1cc(C(=O)c2ccccc2F)c2ccccc21	12%	10%	-52%	-2%	5%	-10%
CCCCN1CCCC1C(=O)Nc1c(C)cc(C)cc1C (configuration not stated)	-25%	·	2.6µM*	·	·	·
Cc1ccc(NC(=O)/C(=C/c2cccc([N+](=O)[O-])c2)NC(=O)C2CCCCC2)cc1	?	-5%	·	-7%	1%	-8%
CCN(CCNC(=O)C1CCN(Cc2nc(-c3cccc(Cl)c3)oc2C)CC1)c1ccccc1	?	?	?	11µM*	-41%	14µM*
COCCOC1CCN(C(=O)c2cc(COc3ccc(-n4cncn4)cc3)on2)CC1	14%	0%	-2%	-1%	4%	-13%
COc1ccc(-n2c3c(cc(C(=O)N4CCN(CCO)CC4)c2=O)C(=O)CC(C)(C)C3)cc1	-3%	5%	10µM*	-6%	1%	i
O=C(O)CN(c1ccccn1)S(=O)(=O)c1ccccc1	·	13%	18%	-15%	8%	i
CCC1(c2ccccc2)CCC(=O)NC1=O (configuration not stated)	19µM*	·	?	·	·	·
CCOC(=O)c1c(NC(C)=O)sc2c1CCN(Cc1ccccc1)C2	43%	?	?	-16%	-5%	?
CCOC(=O)c1c(C)[nH]c(C(=O)Nc2cc(OCC)c(N3CCOCC3)cc2OCC)c1C	2.9µM*	?	15µM*	·	·	·
NC(=O)CN1CCN(Cc2ccc3c(c2)OCO3)CC1	7%	16%	12µM*	-10%	7%	-15%
O=C(Cc1ccccc1[N+](=O)[O-])NC1CC2CCC1C2 (configuration not stated)	3%	?	?	-15%	9%	-19%
COc1ccc2ccc3c(c2c1)N=C[C@]1(O3)N(C)c2ccccc2C1(C)C	?	-4%	6.6µM*	-7%	1%	-10%
O=c1[nH]c(N/N=C\c2ccc3c(c2)OCO3)nc2ccccc12	-76%	-9%	-29%	-23%	8%	-22%
CCCCc1ccc(C2C3=C(CC(C)(C)CC3=O)NC3=C2C(=O)c2ccccc23)cc1 (configuration not stated)	13µM*	13µM*	?	?	?	-30%
COCCN(CCOC)C(=O)CCn1c(=O)oc2ccccc21	-11%	?	1.2µM*	-9%	2%	-10%
NS(=O)(=O)c1ccc(N2N=C(c3ccccc3)CC2c2ccc(F)cc2)cc1 (configuration not stated)	12µM*	?	?	-25%	-18%	-4%
CC1CCCCC1NC(=O)COC(=O)c1cc(=O)[nH]c2ccccc12 (configuration not stated)	·	-29%	·	-10%	·	-19%
COc1cccc(NC(=O)CN(C)CC(=O)Nc2cccc(C(F)(F)F)c2)c1	-24%	-20%	-14%	-17%	4%	i
CCN(CC)c1ccc(NC(=O)COc2ccccc2C#N)cc1S(=O)(=O)Nc1ccc(OC)cc1	8.3µM*	?	4.1µM*	-14%	13%	i
C/C(=N\NC(=O)C(C)Nc1cccc(Cl)c1)c1ccc([N+](=O)[O-])cc1 (configuration not stated)	8%	-22%	?	-18%	3%	?
COc1cc(CCC(=O)Nc2ccc(C)c(S(=O)(=O)N3CCCCCC3)c2)cc(OC)c1OC	12µM*	7.9µM*	10µM*	-27%	·	?
Cc1ccc(NC(=O)c2ccc(N3CCCC3=O)cc2)cc1S(=O)(=O)N1CCCCC1	?	?	0.37µM*	·	·	·
COc1cccc(OCC(=O)NNC(=O)c2ccc(-c3ccccc3)cc2)c1	-4%	28%	0%	-8%	13%	-13%
SMILES	Pf growth 48h	HCV inhibitor	Pf growth 96h	VACV Venus inh	NS1 function inh	Vaccinia mCherry
CN(CC(=O)Nc1ccccc1Br)C(=O)c1ccc(-c2ccc(Cl)cc2)o1	?	·	?	-27%	-19%	i
COc1cc2nc(CN3CCN(C(c4ccccc4)c4ccccc4)CC3)[nH]c(=O)c2cc1OC	?	·	?	·	3%	·
Cc1cc(C)nc(SCC(=O)Nc2ccnc3ccccc23)n1	21%[5.75 µM]	1.8µM*	139%	-10%	·	?
O=C(NCCCN1CCOCC1)c1ccccc1N1C(=O)[C@@H]2Cc3c([nH]c4ccccc34)C(c3ccc(F)cc3)N2C1=O (some centres not stated)	13µM*	-19%	?	?	-28%	?
CCN(Cc1ccccc1)S(=O)(=O)c1ccc(C(=O)N(CCCN(C)C)c2nc3ccc(F)cc3s2)cc1	-3%	?	2%	-24%	4%	i
OC(CNCCC1C=Nc2ccccc21)Cn1c2ccc(Cl)cc2c2cc(Cl)ccc21 (configuration not stated)	2.6µM*	?	?	?	?	20µM*
O=C(Nc1cccnc1)c1ccc(CN2CCc3ccccc3C2)cc1	-14%	4.5µM*	·	·	-10%	·
C/C(=N\NC(=O)C(N)=O)c1cccc([N+](=O)[O-])c1	8%[5.75 µM]	7%	-25%[5.75 µM]	·	·	·
O=C(COc1ccc([N+](=O)[O-])cc1)Nc1ccc(N2CCN(C(=O)c3ccco3)CC2)cc1	14%	11µM*	5.2µM*	-19%	14%	-10%
Cc1ccccc1NC(=S)N1CCCC1	4%	16%	?	-12%	10%	-10%
COc1ccc(C2Nc3ccccc3C(=O)N2Cc2ccccc2)cc1CN1CCOCC1 (configuration not stated)	8.3µM*	-5%	13µM*	19%	3%	-19%
COCCNC(=S)N/N=C/c1c2ccccc2cc2ccccc12	6.6µM*	?	3.7µM*	-19%	-4%	?
CC(C)C(=O)NC(NC1CCS(=O)(=O)C1)C(Cl)(Cl)Cl (configuration not stated)	-12%	19%	6%	7%	-2%	-11%
Cc1cc(NC(=O)CSc2nccn2C)no1	13%	-2%	16%[5.75 µM]	-12%	·	i
Nc1nc2ccccc2n1Cc1ccc(Cl)c(Cl)c1	10µM*	-21%	?	-30%	-1%	?
COc1ccccc1C=NN=C(NN=Cc1ccccc1OC)NN=Cc1ccccc1OC	·	13µM*	·	?	·	?
C=CCn1c(=NC(=O)c2ccco2)sc2cc(C(=O)OCC)ccc21	15%	-5%	6.6µM*	1%	9%	-3%
CN1CCN(Cc2nc3c(c(=O)n(C)c(=O)n3C)n2CCc2ccccc2)CC1	·	·	·	·	-39%	·
Cc1ccc(SCc2nc(N)nc(Nc3ccccc3C)n2)c(C)c1	2%	?	?	·	-49%	·
Cc1[nH]c(=O)[nH]c(=O)c1S(=O)(=O)NCCc1ccc(S(N)(=O)=O)cc1	19%	4%	1%	-7%	0%	i
O=C(CN1C(=O)NC2(CCCCCC2)C1=O)c1ccc(F)cc1	22%	-5%	25%	-12%	·	-3%
